This is a sample that favours compounds with a hit; in the whole collection about 1.6% have one here.
HSV augment = enhancers of HSV replication in host cells, fold increase, host cell viability | HSV replication augmentation in cells | maximum fold increase | actives 0.005% (n = 220,000) | AID 1956, 2009; in the data active = maximum fold increase above about 1.5; inconclusive = no clear call, values can overlap the other calls; tested in PC3 cells
DTT redox prof = compounds producing H2O2 with reducing agent – biochemical, NIH compound library profiling, artefact control for MLSCN library redox annotation, primary screen; AID 878, 2007; activation, % at 10 µM; actives 0.03% (n = 200,000); DTT-dependent redox cycling H2O2, phenol red/HRP absorbance; 100% = 100 µM peroxide control, 0% = buffer;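 active = activation of at least 50% relative to the plate's high and low controls in the primary single-dose screen; inactive = activation below 50%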;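 also: compound incubated with DTT at 0.8 mM final as the reducing agent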
Wee1 stabilizer = Wee1 degradation inhibitors, primary screen, cell-based, HeLa, Wee1K328M-luciferase, luminescence; Wee1-like protein kinase (Homo sapiens), P30291; HeLa Luc-Wee1K328M stability; 100% = proteasome inhibitor MG132 effect; reporter increase, % at 5 µM; actives 1.2% (n = 220,000);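 active = activation above the mean of all tested compounds plus 3 SD, set per screening run, cut at about 8.8% in these data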;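 also: cells exposed to compound for 20 h before luminescence read; 0% = DMSO alone and 100% = MG132 at 30 µM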
Hsp70 activator = Hsp70 transcriptional activators, primary screen, cell-based, HeLa, Hsp70 promoter luciferase, luminescence, 10 µM; HeLa Hsp70 promoter luciferase reporter; scaled: vehicle 0, proteasome-inhibitor control 100%; activation, % at 10 µM; actives 0.04% (n = 200,000); AID 1203, 2008;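 active = activation above the mean across all tested compounds plus 3 SD, cutoff set per campaign, cut at about 5.5% in these data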;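 also: 100% = MG132 at 30 µM as the positive control and 0% = DMSO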
p97 inhibitor = inhibitors of human p97 ATPase, primary screen, biochemical | Transitional endoplasmic reticulum ATPase (Homo sapiens), P55072 | recombinant p97 ATPase, Kinase-Glo ATP luminescence, 3 h | inhibition, % at 8 µM | actives 0.42% (n = 220,000); in the data active = inhibition above about 15%;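 also: 0% = DMSO vehicle and 100% = wells lacking enzyme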
Target sequence (P55072 whole entry, looked up): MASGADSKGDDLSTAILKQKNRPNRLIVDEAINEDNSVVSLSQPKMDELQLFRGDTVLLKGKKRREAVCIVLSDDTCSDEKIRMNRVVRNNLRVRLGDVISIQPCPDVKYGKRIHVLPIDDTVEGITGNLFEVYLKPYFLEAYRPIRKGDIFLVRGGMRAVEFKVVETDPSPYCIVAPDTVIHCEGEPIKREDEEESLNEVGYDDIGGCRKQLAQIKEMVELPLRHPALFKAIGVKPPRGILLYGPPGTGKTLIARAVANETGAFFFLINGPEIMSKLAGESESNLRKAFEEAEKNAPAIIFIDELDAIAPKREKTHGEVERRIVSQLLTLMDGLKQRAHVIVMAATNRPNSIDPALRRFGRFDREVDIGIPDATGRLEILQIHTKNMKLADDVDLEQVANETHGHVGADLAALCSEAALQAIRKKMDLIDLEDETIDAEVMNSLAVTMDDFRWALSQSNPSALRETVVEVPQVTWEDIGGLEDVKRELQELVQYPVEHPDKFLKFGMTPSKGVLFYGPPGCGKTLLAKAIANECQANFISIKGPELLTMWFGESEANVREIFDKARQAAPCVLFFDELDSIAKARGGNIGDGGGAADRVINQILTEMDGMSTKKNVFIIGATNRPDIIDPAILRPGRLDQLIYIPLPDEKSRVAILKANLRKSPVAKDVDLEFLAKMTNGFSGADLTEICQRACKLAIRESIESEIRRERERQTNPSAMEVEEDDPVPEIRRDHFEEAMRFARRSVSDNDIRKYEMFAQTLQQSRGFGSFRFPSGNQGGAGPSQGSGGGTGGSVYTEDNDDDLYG
Numbers without * were called inactive; i = inactive; ? = inconclusive; . = no result shown.

SMILES | HSV augment | DTT redox prof | Wee1 stabilizer | Hsp70 activator | p97 inhibitor
O=C(Nc1ccc2c(c1)CCC2)c1cnc(Cl)c(Cl)c1 | i | 1 | -2 | 0 | -4
O=C(NCc1ccccc1)C1CCN(S(=O)(=O)N2CCCCCC2)CC1 | i | 0 | 9.5* | 0 | -3
Cc1nnc(SCC(=O)N2CCN(S(=O)(=O)c3ccccc3)CC2)[nH]c1=O | i | -4 | 1 | 0 | 3
CCN1CCN(c2oc(COc3ccc(Cl)cc3)nc2C#N)CC1 | i | . | 9.1* | . | -7
Cc1ccc(C(=O)Nc2ccc3cn[nH]c3c2)cc1S(=O)(=O)N1CCOCC1 | i | -1 | 9.7* | 0 | 6
CCCCCN1CC(O)=C(c2nc3ccccc3[nH]2)C1=N | i | 0 | 10* | 0 | 1
CCN(CC)C(=O)C(=O)c1cccn1-c1cccc(Cl)c1C#N | i | 0 | -1 | 1 | 4
COc1ccc(/C=C/c2c([N+](=O)[O-])c(=O)n(C)c(=O)n2C)cc1OC | i | -1 | 1 | 0 | -3
COCC1CCCCN1Cc1cn[nH]c1-c1ccc(OC)cc1OC (configuration not stated) | i | 1 | -1 | 0 | 3
CCCCCn1c(N)c(-c2nc3ccccc3o2)c2c([N+](=O)[O-])nn(CC)c(=O)c21 | i | 1 | -1 | 0 | -6
Cc1ccc(Cl)c(OCC(=O)Nc2ccc3c(c2)OCCO3)c1 | i | 0 | 8 | 0 | -4
COc1cc(C(=O)c2ccccc2)c([N+](=O)[O-])cc1OC | i | . | 1 | . | 1
Cn1c(CN2CCCC2)nc2cc(NC(=O)c3ccco3)ccc21 | i | 0 | -1 | 0 | -3
O=C(Nc1ccc(CN2CCS(=O)(=O)CC2)cc1)c1ccc(C(F)(F)F)cc1 | i | . | -2 | . | -1
CCCCNc1nc(N)ncc1[N+](=O)[O-] | i | . | 1 | . | 15*
CN(C)S(=O)(=O)c1cccc(-c2csc(N/N=C/c3ccco3)n2)c1 | i | . | -1 | . | 9
Cc1ccc(C(C)C)c(OCC(=O)N2CCOCC2)c1 | i | -1 | 9.2* | 0 | -4
COc1ccc(/C=N/NC(=O)c2ccccc2O)cc1Cn1cc([N+](=O)[O-])cn1 | i | . | -4 | . | 10
O=C(Nc1ncc(Cc2ccccc2)s1)c1cccs1 | i | 0 | 9.0* | 0 | 3
C=CCc1c(N(CC)CC)nc(C)[nH]c1=O | i | . | 9.3* | . | 5
CC(=O)Nc1cccc(C(=O)Nc2ccccc2N2CCOCC2)c1 | i | 0 | 9.0* | -1 | 4
O=C(CSc1cccs1)Nc1ccc(Cl)cc1 | i | . | 10* | . | -4
COc1ccc(/C=C/C(=O)O)cc1S(=O)(=O)Nc1ccc2c(c1)OCO2 | i | . | 0 | . | 5
CC1=NN(c2ccc(C(=O)O)c(N)c2)C(=O)C1 | i | -1 | 1 | 0 | 10
Nc1nc2c(s1)CCc1c-2cnn1-c1ccccc1 | i | -1 | 7 | 0 | 16*
SMILES | HSV augment | DTT redox prof | Wee1 stabilizer | Hsp70 activator | p97 inhibitor
Cc1c(Cl)cccc1NS(=O)(=O)c1ccc2c(c1)C1C=CCC1C(c1ccc(C(=O)O)cc1)N2 (configuration not stated) | i | 0 | 3 | 0 | 36*
CCCCNc1ccc2c3c(cccc13)C(=O)N(CCCC)C2=O | . | . | -3 | . | -2
O=C1c2ccccc2C(=O)N1c1ccc(S(=O)(=O)N2CCN(c3ccccc3)CC2)cc1 | i | 0 | 9.4* | 0 | -1
CC(=O)Nc1ccc(S(=O)(=O)NCc2cn3c(C)csc3n2)cc1 | i | 2 | -3 | 0 | 6
O=C1CSC(c2ccccn2)N1c1ccc(F)cc1F (configuration not stated) | i | 0 | 9.9* | 0 | -1
C/C(CC(=O)N1CCN(C=O)CC1)=N\NC(=O)c1cc2ccccc2cc1O | i | 1 | 1 | 0 | 7
CSc1nc(SCC(=O)NCC2CCCO2)c2c3c(sc2n1)CN(C)CC3 (configuration not stated) | i | . | 1 | . | 5
O=C(Nc1ccc2c(c1)CCC2)c1ccc(Cl)nc1 | i | -1 | 2 | 0 | 4
COc1cc(OC)cc(C(=O)N[C@H](C(=O)OCC(=O)Nc2sccc2C#N)C(C)C)c1 | i | -2 | -1 | 0 | -5
CC1CCN(c2nc3ccccc3nc2C(C#N)C(=O)OC2CCCCC2)CC1 (configuration not stated) | ? | 1 | 12* | 0 | 5
COC(=O)c1cc(=O)c2c(C)nc(C(Cl)(Cl)Cl)nc2[nH]1 | i | -3 | 10* | 0 | 7
CC(C)CNC(=O)c1cccc(NC(=O)CCc2ccccc2)c1 | i | -1 | 10* | 1 | -1
CC(C)(C)c1ccc(C(=O)NN2C(=O)CSC2=S)cc1 | i | . | 11* | . | 2
O=C(N/N=C/C=C/c1ccc(Br)cc1)C(O)c1ccccc1 (configuration not stated) | i | 0 | 11* | 0 | -1
CC(=O)Nc1cc(-c2ccccc2)ccc1O | i | -1 | -3 | 0 | 5
COc1ccc(CC(=O)Nc2ccc(OC)nc2)cc1 | i | -2 | -2 | 0 | 6
CCOc1ncccc1C(=O)OCC(=O)c1ccccc1Br | i | 0 | 0 | 0 | 0
Cc1ccc(CN2CCNC(=O)C2CC(=O)NCCCn2ncc3ccccc32)o1 (configuration not stated) | i | -1 | 15* | 0 | 2
O=[n+]1cc(-c2cccc3ccccc23)n([O-])c2c1CCC2 | i | 0 | -3 | 0 | 3
CC[N+](C)(CC)CC(=O)OCC1C(C)C=C(C)CC1C (configuration not stated) | i | . | -1 | . | -1
COc1ccc(/C=C/C(=O)c2cc(F)ccc2OC(=O)c2ccccc2)cc1OC | ? | -4 | -1 | 5 | 4
CCC(C)NC(=O)c1ccccc1NC(=O)c1ccc(CSc2ccccc2)cc1 (configuration not stated) | i | 1 | 0 | 0 | -3
CC(=O)c1c(C(C)=O)c(C)n(NC(=O)c2ccccc2Cl)c1C | i | 1 | 9.2* | 0 | 3
CCCS(=O)(=O)N1CCC(C(=O)NCCCOC)CC1 | i | 4 | -2 | 0 | 2
O=C(/C=C/Nc1ccc(F)cc1)c1ccc(Br)cc1 | i | -2 | 9.4* | 0 | 0
Cc1ccc(C)c(NC(=O)CN(C)C(=O)c2cccc(S(=O)(=O)N(C)C)c2)c1 | i | 0 | 10* | 0 | 5
CCOC(=O)C1=C(C)C2C3C(=O)N(c4cc(C)ccc4C)C(=O)C3C1(C)C1C(=O)N(c3cc(C)ccc3C)C(=O)C21 (configuration not stated) | i | 0 | 9.1* | 0 | 6
c1ccc(-c2ccccc2OCCCN2CCCCC2)cc1 | i | 0 | -3 | 0 | 2
Cc1ccc2nc(-c3ccsc3)c(NC3CCCC3)n2c1 | i | -1 | 10* | 0 | -2

Assay outcomes: PubChem, several laboratories
